Source: PubChem (several laboratories)
CYP2C9 inhib = blocks human cytochrome P450 2C9 | AID 777 | CYP2C9 Supersomes, luciferin-H conversion, luminescence | 96,000 tested, 20% active | inhibition, % at 5 µM;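 active = blocking of liver enzyme CYP2C9 beyond about 50% at 5 µM, limit read from the data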
Measles CPE = protection of cells from measles virus; AID 841; 140,000 tested, 1.5% active; Measles virus-infected cells, CPE protection, absorbance; protection (pct of control), % at 4 µM; in the data active = protection mostly above about 24%, no sharp cut-off; inactive = mostly below about 26%
CYP2C19 activ = cytochrome P450 2C19 (human) activation; 96,000 tested, under 10 active; recombinant CYP2C19, luciferin-H EGE luminescence; hits give high values; 0 = fully inhibited enzyme, 1 = untreated enzyme; activation factor at 5 µM;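 active = activation factor of at least 2 at 5 µM in the primary screen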
Target sequence (P33261 whole entry, looked up): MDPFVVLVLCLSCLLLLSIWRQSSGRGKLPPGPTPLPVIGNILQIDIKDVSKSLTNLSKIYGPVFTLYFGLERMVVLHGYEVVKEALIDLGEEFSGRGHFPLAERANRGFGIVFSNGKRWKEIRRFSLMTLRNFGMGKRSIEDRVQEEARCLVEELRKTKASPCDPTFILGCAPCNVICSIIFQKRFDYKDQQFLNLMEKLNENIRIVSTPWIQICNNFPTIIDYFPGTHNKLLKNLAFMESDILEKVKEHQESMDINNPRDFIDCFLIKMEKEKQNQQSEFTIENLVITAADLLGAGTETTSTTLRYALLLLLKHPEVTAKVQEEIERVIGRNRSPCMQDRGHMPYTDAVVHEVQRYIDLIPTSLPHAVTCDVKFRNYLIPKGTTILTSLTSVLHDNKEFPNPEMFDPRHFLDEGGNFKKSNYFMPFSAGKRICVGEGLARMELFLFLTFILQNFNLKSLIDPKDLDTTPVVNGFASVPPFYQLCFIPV
CYP2C19 inhib = blocks human cytochrome P450 2C19. inhibition, % at 5 µM. CYP2C19 Supersomes, luciferin-H EGE luminescence, 30 min. 96,000 tested, 21% active. P33261. AID 778;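 active = CYP2C19 inhibition above a set limit at 5 µM in the primary screen, cut at about 50% in these data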
CYP2C9 act = activators of human CYP2C9; recombinant CYP2C9, luciferin-H conversion, luminescence; hits give high values; factor 1 = untreated enzyme, 0 = blocked; activation factor at 5 µM; 96,000 tested, 1.4% active; AID 1024;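 active = activation factor of 2 or more for CYP2C9 at a 5 µM dose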
Of the large screens only hits and unclear results are named; the others gave an inactive call. Hits are enriched below; roughly 22% of the tested compounds scored in any of these assays.

COc1cc(/C=N/NC(=O)CCc2n[nH]c(=O)[nH]c2=O)cc(OC)c1OC	none (no result: CYP2C9 inhib, CYP2C19 activ, CYP2C19 inhib, CYP2C9 act)
COc1ccc(-c2onc(C)c2-c2ccccc2)c(O)c1	CYP2C19 inhib 96
Cc1cc(C(=O)Nc2ccccc2)c(C)o1	CYP2C19 inhib 61
CC(C)CC(=O)Nc1ccc(-c2cn3ccsc3n2)cc1	none
CN1CCN(S(=O)(=O)c2cnccc2N2CCN(c3cccc(Cl)c3)CC2)CC1	none (no result: CYP2C9 inhib, CYP2C19 activ, CYP2C19 inhib, CYP2C9 act)
O=c1oc2ccccc2c2c1C(c1ccc(Cl)cc1)Nc1ccc3ccccc3c1-2 (stereo not drawn)	none
FC(F)(F)c1cccc(NC(=S)N2CCN(c3ccccc3)CC2)c1	none (no result: CYP2C9 inhib, CYP2C19 activ, CYP2C19 inhib, CYP2C9 act)
CCOC(=O)C1CCCN(C(=O)C2CCN(S(=O)(=O)c3cnc[nH]3)CC2)C1 (stereo not drawn)	CYP2C9 inhib 87
C=CCNC(=O)C1CC(=O)N(c2ccc(Br)cc2)C1 (stereo not drawn)	none
CCCCC1(CC)C(=O)NC(=O)NC1=Nc1ccc(OC)cc1 (stereo not drawn)	none
Cc1cccc(NC(=O)CN(C)S(=O)(=O)c2cnc[nH]2)c1	CYP2C9 inhib 93, CYP2C19 inhib 90
CCOC(=O)c1c(NC(=O)CSc2ncn[nH]2)sc(C)c1C	CYP2C9 inhib 85, CYP2C19 inhib 73
COc1ccc(NC(=O)CSc2nccn2-c2cccc(OC)c2)cc1	CYP2C9 inhib 70, CYP2C19 inhib 59
O=C(Nc1nnc(SCc2ccc(Cl)cc2)s1)c1cnccn1	none (no result: CYP2C9 inhib, CYP2C19 activ, CYP2C19 inhib, CYP2C9 act)
Cc1ccc(NS(=O)(=O)c2cc(-c3n[nH]c(=O)c4ccccc34)ccc2C)cc1	none (no result: CYP2C9 inhib, CYP2C19 activ, CYP2C19 inhib, CYP2C9 act)
Cc1cc(Cl)c(S(=O)(=O)N2CCN(c3ccc(F)cc3)CC2)cc1OCC(N)=O	none
O=C(CCN1CCc2ccccc2CC1)c1ccc2c(c1)OCCO2	CYP2C9 inhib 71, CYP2C19 inhib 55
Nc1nc2n(n1)C(c1ccccc1Cl)CC(c1ccc(F)cc1)N2 (stereo not drawn)	CYP2C19 inhib 73
Cc1ccc(-c2csc(=S)n2CC(=O)OCC(=O)NCc2ccc(F)cc2)cc1	CYP2C9 inhib 87, CYP2C19 inhib 80
CC(C)C(=O)N(c1ccc2oc(=O)sc2c1)S(=O)(=O)c1cccs1	CYP2C9 inhib 61, CYP2C19 inhib 97
COc1ccc(C)cc1NC(=O)CN(C)S(=O)(=O)c1cnc[nH]1	CYP2C9 inhib 73, CYP2C19 inhib 78
CCCSC1=C(C#N)C(c2ccccc2C)CC(=O)N1 (stereo not drawn)	CYP2C19 inhib 57
COc1ccc(C(C)N2CC34C=CC(O3)C(C(=O)OCC(C)C)C4C2=O)cc1 (stereo not drawn)	none
Cc1ccc2oc(=O)c3cnn(CC(=O)N4CCCc5ccccc54)c3c2c1	CYP2C9 inhib 55
COc1cc(C(=O)NCC(c2ccco2)N2CCCC2)ccc1OCc1c(C)noc1C (stereo not drawn)	none
Cc1sc(NC(=O)/C=C/c2ccc3c(c2)OCO3)nc1-c1ccccc1	none (no result: CYP2C9 inhib, CYP2C19 activ, CYP2C19 inhib, CYP2C9 act)
Cc1cc(C)n(CC(=O)NCc2cc(-c3nn(C)c(=O)c4ccccc34)ccc2C)n1	CYP2C9 inhib 55
CC1CCN(S(=O)(=O)c2cn(CC(=O)N3CC(C)CC(C)C3)c(=O)c3ccccc23)CC1 (stereo not drawn)	none (no result: CYP2C9 inhib, CYP2C19 activ, CYP2C19 inhib, CYP2C9 act)
O=c1cc(CSc2nnnn2-c2ccccc2)[nH]c2[nH]n(-c3ccccc3)c(=O)c12	CYP2C9 inhib 56.4
CCOC(=O)c1ccc(N2C(=O)CC(N(Cc3ccc4c(c3)OCO4)C(=O)Nc3ccccc3)C2=O)cc1 (stereo not drawn)	CYP2C9 inhib 89, CYP2C19 inhib 81
Cc1onc(-c2ccccc2Cl)c1C(=O)NCc1ccccc1	CYP2C9 inhib 58.1, CYP2C19 inhib 88.0
NC(=O)C1CCN(C2CC(=O)N(c3ccc(F)c(Cl)c3)C2=O)CC1 (stereo not drawn)	none
CC(Sc1nnc(C(C)N(C)C)n1-c1ccc(Cl)cc1)C(=O)Nc1ccc2c(c1)OCO2 (stereo not drawn)	none
CC(=NCCCn1ccnc1)C1=C(O)c2ccccc2C1=O	CYP2C9 inhib 81
Cn1c(=O)c2c(nc(NCc3cccnc3)n2Cc2ccc(Cl)cc2)n(C)c1=O	CYP2C9 inhib 70.2, CYP2C19 inhib 54.1
Cc1ccc(-n2nc(C)cc2NC(=O)c2ccc(C)s2)cc1	CYP2C19 inhib 76
CC(=O)Nc1ccc(S(=O)(=O)N2CCSC2C(=O)O)cc1 (stereo not drawn)	none
Cn1c2ccc(F)cc2c2ncn(CCN3CCOCC3)c(=O)c21	none
COc1ccc(OC)c(S(=O)(=O)Nc2cnc3ccccc3c2)c1	CYP2C19 inhib 73.0
C=CCSC(=S)NC1CCS(=O)(=O)C1 (stereo not drawn)	none (no result: CYP2C9 inhib, CYP2C19 activ, CYP2C19 inhib, CYP2C9 act)
O=[N+]([O-])c1ccc(S(=O)(=O)N2CCN(Cc3c[nH]c4ccccc34)CC2)cc1	none
Cc1c(C#N)c(N=CN(C)C)c(C(=O)c2ccccc2)n1-c1ccccc1	none
COc1ccccc1CO/N=C/c1cccn1-c1nccc(N(C)C)c1C#N	CYP2C9 inhib 91, CYP2C19 inhib 99
CCOc1ccccc1C(=O)Nc1cc(C(=O)NCCc2ccccc2)ccc1Cl	none
CCCc1cc(=O)[nH]c(SCC(=O)N2CCC(C(=O)OCC)CC2)n1	none
O=C(Nc1cccc(Cl)c1)Nc1nnc(-c2ccncc2)s1	none (no result: CYP2C9 inhib, CYP2C19 activ, CYP2C19 inhib, CYP2C9 act)
CC(C)c1ccc(C(=O)N(c2ccccn2)C(C)c2ccco2)cc1 (stereo not drawn)	none
COc1cccc2cc(C(=O)CC3(O)C(=O)N(Cc4ccccc4)c4ccccc43)c(=O)oc12 (stereo not drawn)	none
COc1ccc(NC2=CC(c3cccc(OC)c3)N(c3ccc(OC)cc3)C2=O)cc1 (stereo not drawn)	none (no result: CYP2C9 inhib, CYP2C19 activ, CYP2C19 inhib, CYP2C9 act)
COn1c(SCc2ccc(C)cc2C)nc2ccccc2c1=O	CYP2C9 inhib 93.3, CYP2C19 inhib 73.0
Cc1ccc(NC(=O)CC2S/C(=N/c3nccs3)N(C)C2=O)c(C)c1 (stereo not drawn)	CYP2C9 inhib 97.9, CYP2C19 inhib 95.6
CCOC(=O)c1c(C)nc2c(C#N)cnn2c1C	CYP2C19 inhib 62.7
CCOC(=O)c1c(NC(=O)CSc2nnc(CNC(=O)c3ccco3)n2C)sc2c1CCC2	CYP2C9 inhib 70
CCOc1ncccc1C(=O)OCC(=O)Nc1cccc(C(C)=O)c1	none
COC(=O)c1cc(Oc2ccc(C(=O)OC)cc2N)cc(C(=O)OC)c1	none
Clc1ccccc1CSc1nncn1NC/C=C/c1ccccc1	none (no result: CYP2C9 inhib, CYP2C19 activ, CYP2C19 inhib, CYP2C9 act)
CC(C)CCN(C(=O)CNC(=O)c1ccco1)C(C(=O)NC1CCCCC1)c1ccco1 (stereo not drawn)	CYP2C9 inhib 51, CYP2C19 inhib 70
CCOC(=O)c1cccc(S(=O)(=O)N(CCO)Cc2cc3cc(OC)c(OC)cc3[nH]c2=O)c1	none
CN(C)c1ccc(C(=O)OCC(=O)NC2CCCCC2)cc1	CYP2C19 inhib 88
COC(=O)c1cc(C(=O)NCCN2C(=O)S/C(=C\c3cccs3)C2=O)cc([N+](=O)[O-])c1	none (no result: CYP2C9 inhib, CYP2C19 activ, CYP2C19 inhib, CYP2C9 act)
COc1ccc(N(CC(=O)NCc2cccs2)S(=O)(=O)c2cccnc2)cc1	CYP2C9 inhib 63.9, CYP2C19 inhib 84.4
CCCNC(=O)c1cccc(Cn2nc(C)c(Br)c2C)c1	CYP2C9 inhib 63, CYP2C19 inhib 85
Cc1cc2oc(=O)cc(CN3CCCc4ccccc43)c2cc1C	CYP2C9 inhib 96, CYP2C19 inhib 96
Fc1ccc2c(c1)C(c1ccncc1)=NNC(c1ccc(Br)cc1)=N2	none (no result: CYP2C9 inhib, CYP2C19 activ, CYP2C19 inhib, CYP2C9 act)
COc1ccc(N2C(=O)/C(=C\c3ccco3)N=C2SCC(=O)NC(C)(C)C)cc1Cl	none (no result: CYP2C9 inhib, CYP2C19 activ, CYP2C19 inhib, CYP2C9 act)
Cc1cc(CCN2CCC(=O)NC2=S)ccc1OC(C)C	CYP2C19 inhib 80
